Test results: PubChem BioAssay (NCATS)
Inconclusive results are not listed. A call without a number means that no potency is given here. Activity calls are given as the source filed them. Unless noted, calls come from the whole dose curve; as a rule, active = well fitted curve in the direction sought with a large enough effect; inconclusive = small, poorly fitted or top-dose-only effect, or another doubt; inactive = no such curve, though single readings can be large; an effect the other way counts as inactive or inconclusive.

biological target: Cytochrome P450 3A4 (Homo sapiens) (UniProt P08684); test: qHTS Assay for Activators of Cytochrome P450 3A4 (AID 885); conditions: recombinant CYP3A4, Luciferin-PPXE luminescence, 60 min; series mostly up to 57.1 µM; note: nearly all actives have a fitted effect of over 65% in size
Sequence (P08684 whole entry, looked up): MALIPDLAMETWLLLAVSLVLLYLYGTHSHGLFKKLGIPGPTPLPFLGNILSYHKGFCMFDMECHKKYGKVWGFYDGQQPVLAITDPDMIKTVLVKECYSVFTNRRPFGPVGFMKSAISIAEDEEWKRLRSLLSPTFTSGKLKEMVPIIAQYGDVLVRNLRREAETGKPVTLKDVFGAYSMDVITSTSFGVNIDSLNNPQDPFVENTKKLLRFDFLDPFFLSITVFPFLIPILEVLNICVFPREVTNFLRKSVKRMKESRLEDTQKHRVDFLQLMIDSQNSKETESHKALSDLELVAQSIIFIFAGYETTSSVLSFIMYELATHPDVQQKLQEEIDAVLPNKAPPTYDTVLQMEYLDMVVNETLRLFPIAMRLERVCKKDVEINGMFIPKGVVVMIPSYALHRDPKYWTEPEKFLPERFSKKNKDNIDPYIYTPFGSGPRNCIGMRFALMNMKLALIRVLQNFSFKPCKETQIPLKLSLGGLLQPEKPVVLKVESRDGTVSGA
Method in brief: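 CYP3A4 activity: Luciferin-PPXE O-dealkylation, 25uM substrate, 200mM KPO4, RT throughout. Read-out is luciferase luminescence; higher values reflect activation.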

Compound | outcome
CCCN1CCO[C@@H]2c3cc(O)ccc3OC[C@@H]21 | inactive
Cc1nc(-c2ccc(-c3ccc(C(=O)N4CCc5cc6c(cc54)C4(CCN(C)CC4)CO6)cc3)c(C)c2)no1 | inactive
CC1=NN=C(c2ccc(N)cc2)c2cc3c(cc2C1)OCO3 | inactive
NCCc1c[nH]c2ccc(O)cc12 | inactive
COc1cc2c(cc1OC)[C@@H]1C(=O)c3ccc4c(c3O[C@@H]1CO2)C=CC(C)(C)O4 | inactive
CC(C)Oc1cccnc1N(C)C1CCN(Cc2ccccc2)CC1 | inactive
CCCCCC[C@H]1C(=O)O[C@H](C)[C@H](NC(=O)c2cccc(NC=O)c2O)C(=O)O[C@@H](C)[C@@H]1OC(=O)CC(C)C | inactive
CC[C@@H]1C(=O)OC[C@@H]1Cc1cncn1C | inactive
O=c1cccc2n1CC1CNC[C@H]2C1 | inactive
COc1ccc2c(c[n+](C)c3c4cc5c(cc4ccc23)OCO5)c1OC | inactive
CCCN1CCO[C@@H]2c3cc(O)ccc3OC[C@H]21 | inactive
CC(C)c1ccc2c(c1)c(SC(C)(C)C)c(CC(C)(C)C(=O)O)n2Cc1ccc(Cl)cc1 | inactive
COc1ccc(C(=O)c2c(C)n(CCN3CCOCC3)c3cc(I)ccc23)cc1 | inactive
c1ccc2sc(C3(N4CCCCC4)CCCCC3)cc2c1 | inactive
O=C(O)Cc1cnc[nH]1 | inactive
C[C@]12N[C@H](Cc3ccccc31)c1ccccc12 | inactive
Nc1ccccc1N | inactive

biological target: Cytochrome P450 2D6 (Homo sapiens) (UniProt P10635); test: qHTS Assay for Inhibitors and Substrates of Cytochrome P450 2D6 (AID 891); conditions: recombinant CYP2D6, luciferin-ME EGE luminescence; series mostly up to 57.1 µM; note: nearly all actives have a fitted effect of over 60% in size; note: potency is the fitted concentration of half-maximal effect
Sequence (P10635 whole entry, looked up): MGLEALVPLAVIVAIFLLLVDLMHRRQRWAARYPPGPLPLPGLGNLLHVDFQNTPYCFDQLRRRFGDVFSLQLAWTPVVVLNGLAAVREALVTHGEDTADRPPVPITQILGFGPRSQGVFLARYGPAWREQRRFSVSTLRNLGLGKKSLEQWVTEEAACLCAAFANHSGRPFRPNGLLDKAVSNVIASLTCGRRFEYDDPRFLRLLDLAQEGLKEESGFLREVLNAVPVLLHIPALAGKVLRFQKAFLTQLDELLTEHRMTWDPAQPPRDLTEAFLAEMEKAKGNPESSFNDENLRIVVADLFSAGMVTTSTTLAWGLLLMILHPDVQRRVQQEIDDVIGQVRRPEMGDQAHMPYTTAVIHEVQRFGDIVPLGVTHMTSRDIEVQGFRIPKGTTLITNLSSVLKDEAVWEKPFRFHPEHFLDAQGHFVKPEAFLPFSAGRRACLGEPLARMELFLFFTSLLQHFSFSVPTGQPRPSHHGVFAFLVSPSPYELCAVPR
Method in brief: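 Luminescent read-out of luciferin formed by 5 nM human CYP2D6 demethylating 30 uM Luciferin-ME EGE (Km level) over 60 min at room temperature after NADPH regeneration addition. Data normalized to full inhibition by 1.43 uM quinidine.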

Compound | Potency
COc1cc2c(cc1OC)[C@@H]1C(=O)c3ccc4c(c3O[C@@H]1CO2)C=CC(C)(C)O4 | 0.0631 µM (active)
CC(C)Oc1cccnc1N(C)C1CCN(Cc2ccccc2)CC1 | 7.94 µM (active)
O=c1cccc2n1CC1CNC[C@H]2C1 | inactive
CCCN(CCC)[C@@H]1CCc2ccc(O)cc2C1 | 0.794 µM (active)
CC(=O)NCCc1c[nH]c2ccccc12 | inactive
c1ccc2sc(C3(N4CCCCC4)CCCCC3)cc2c1 | 3.16 µM (active)
CCn1cc(C(=O)O)c(=O)c2cc3c(cc21)OCO3 | inactive
O=C1CCCN1CC#CCN1CCCC1 | 7.94 µM (active)

test system: not listed separately; test: qHTS Assay for Identification of Small Molecule Antagonists for NFkB Signaling Pathway (AID 895; active = well fitted inhibition curve with a large enough effect in the signal ratio, with a control signal flat, not every such curve was filed as active; the % refers to the signal ratio; note: potency is the fitted concentration of half-maximal effect); conditions: NFkB beta-lactamase reporter cells, FRET ratio 460/530; series mostly up to 38.3 µM
Method in brief: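 Beta-lactamase reporter read-out (460 and 530 nm emission ratio, 405 nm excitation, 2 hrs substrate loading RT) after 5 hr stimulation with 10 pM TNF alpha in compound-treated NFkB-bla ME-180 cells in low-serum medium.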

Compound | Potency
C[C@@H]1O[C@H](C[N+](C)(C)C)C[C@H]1O | inactive
NCCc1c[nH]c2ccc(O)cc12 | inactive
CN[C@@H]1C[C@@H](c2ccc(Cl)c(Cl)c2)c2ccccc21 | 8.91 µM (active)
CNCCc1c[nH]c2ccc(O)cc12 | inactive
NCCc1c[nH]c2ccccc12 | 12.6 µM (active)
COc1ccc2c(c[n+](C)c3c4cc5c(cc4ccc23)OCO5)c1OC | 11.2 µM (active)
CCCN(CCC)[C@@H]1CCc2ccc(O)cc2C1 | inactive
CCCN1CCO[C@@H]2c3cc(O)ccc3OC[C@H]21 | inactive
Cn1cnc(CCN)c1 | inactive
O=C(O)CC[N+](=O)[O-] | inactive
NC(=NCCC[C@H](N)C(=O)O)N[N+](=O)[O-] | inactive
O=C1CCCN1CC#CCN1CCCC1 | inactive
C[C@]12N[C@H](Cc3ccccc31)c1ccccc12 | inactive
